Screening results (PubChem BioAssay)
A selection: hits, their analogues and other compounds. The true share with any hit is near 11%.
PNC inhibitor: blocks assembly of the perinucleolar compartment; PC3M PTB-GFP, PNC prevalence imaging, 16 h; hits give low values; activity change (PNC), negative = inhibition, % at 10 µM; 140,000 tested, 3.1% active; AID 2417;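 active = readout at or below -70, meaning at least 70% loss of cells showing the perinucleolar compartment, a nuclear body marking cancer cells; inconclusive = readout between -30 and a set limit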
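Read-out is percentage of cells bearing a perinucleolar compartment, from automated 20x imaging of fixed, Hoechst-stained PC3M PTB-GFP cells. Cells were seeded 4 h, then exposed 16 h to compound (23 nl of library stock) in duplicate plates.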
HPGD inh: blocks human HPGD enzyme activity; P15428; purified HPGD, NADH fluorescence kinetic, PGE2 substrate; Potency, µM, usual class: inhibitors; 150,000 tested, 4.3% active
Target sequence (P15428 whole entry, looked up): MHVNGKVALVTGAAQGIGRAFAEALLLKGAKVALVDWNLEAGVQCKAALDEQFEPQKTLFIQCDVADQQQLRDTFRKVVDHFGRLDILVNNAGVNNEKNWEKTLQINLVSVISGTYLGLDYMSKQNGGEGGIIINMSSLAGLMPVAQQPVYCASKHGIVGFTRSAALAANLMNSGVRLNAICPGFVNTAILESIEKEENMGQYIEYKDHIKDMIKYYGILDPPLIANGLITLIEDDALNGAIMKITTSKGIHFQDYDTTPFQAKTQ
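NADH formation kinetics: reaction with 30 uM PGE2 and 1 mM NAD+ (final), 20 nM enzyme, Tris-HCl pH 8 with Tween 20, after 15 min compound preincubation at room temperature. Fluorescence change, last versus first of five reads.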
ALDH1A1 block: blocks purified human ALDH1A1 activity; P00352; Purified ALDH1A1, NADH fluorescence, propionaldehyde substrate; Potency, µM (series often up to 75.3 µM), actives largely listed as inhibitors; 220,000 tested, 7.3% active; AID 1030
Hits are given with their value; i = inactive; ? = inconclusive; nt = no result shown; [ ] = dose if it differs, or a comment. Unless noted, calls follow the shape of the dose curve; as a rule, active = well fitted inhibition curve with a large enough effect (not every such curve was filed as active); inconclusive = small, poorly fitted or top-dose-only effect, or another doubt; inactive = no such curve, though single readings can be large or run the other way.

SMILES	PNC inhibitor	HPGD inh	ALDH1A1 block
Cc1ccc2nc(NC(=S)NC(=O)c3ccc(OC(C)C)cc3)sc2c1	i	10µM	19µM
CS(=O)(=O)Nc1ccc(C(=O)Nc2ccc(S(=O)(=O)N3CCCC3)cc2)cc1	nt	nt	25µM
CCN(CC)c1ccc(NC(=O)c2ccc(=O)[nH]c2)cc1S(=O)(=O)Nc1ccccc1OC	nt	nt	4µM
COc1ccc(C(=O)Oc2ccc(C(=S)N3CCOCC3)cc2)cc1	nt	nt	7.1µM
CCOC(=O)c1sc(NC(=O)CC)nc1C	nt	nt	i
Cc1ccc(Cl)c2c1NC(=O)C2(O)CC(=O)c1ccc(Br)cc1 (stereo not drawn)	i	i	?
COc1ccc(CNC(=O)C23CN(Cc4ccccc4)CC2C(c2ccc([N+](=O)[O-])cc2)=NO3)cc1 (stereo not drawn)	i	i	?
S=C1NC2=C(CCC/C2=C\c2ccccc2)C(c2ccccc2)N1 (stereo not drawn)	i	22µM	0.63µM
Cc1c(NC(=O)C(C)OC(=O)c2ccc([N+](=O)[O-])s2)c(=O)n(-c2ccccc2)n1C (stereo not drawn)	nt	nt	i
CCOC(=O)C1=C(C)NC(C)=C(C(=O)OCC)C1c1sccc1C	i	i	i
COc1ncc2nc(C)c(=O)n(CCC#N)c2n1	nt	i	i
COC(=O)[C@@H]1[C@H](CCc2ccccc2)NC(=O)N(Cc2ccccc2)[C@@H]1C	nt	i	i[13.5 µM]
Cn1c(Sc2ccc(C(F)(F)F)cc2[N+](=O)[O-])nnc1-c1ccccc1	?	i	i
Cc1ccc(NC(=O)CNC(=O)c2cccs2)cc1S(=O)(=O)Nc1ccc(Cl)cc1	-113	i	i
Cc1nc2ccc(S(=O)(=O)Nc3ccccc3C)cc2s1	i	i	?
C=CCN1C(=O)C2(/C(=C(\O)c3ccc4c(c3)OCCO4)C(=O)C(=O)N2CCCOC)c2ccccc21 (stereo not drawn)	-96.4	i	2.82µM
CCOC(=O)c1c(NC(=O)Cc2cccs2)sc(C(=O)NC2CCCC2)c1C	i	i	i
C=CCn1c(O)c(N=NC(=S)Nc2cccc(OC)c2)c2ccccc21	i	i	?
COc1cc(OC)c(NS(=O)(=O)c2ccc(Cl)c(C(=O)OC(C)C(=O)N3CCCC3)c2)cc1Cl (stereo not drawn)	i	i	i
CCC(CCC(=O)Nc1ccc(S(N)(=O)=O)cc1)C(=O)O (stereo not drawn)	i	i	i
CCN(CC)S(=O)(=O)c1ccc(/C=C/C(=O)OCC(=O)Nc2ccc(S(N)(=O)=O)cc2)cc1	i	i	?
O=C(Nc1cccc2ccccc12)OCc1cncs1	nt	nt	i
N#CC1=C(O)C(c2ccccc2)n2c1nc(=O)c1ccccc12 (stereo not drawn)	i	?	?
CCN(c1ccc(NC(=O)CSc2nnc3nc(C)cc(C)n23)cc1)C(C)C	i	?	?
O=C(O)c1cc(NCc2cccs2)ccc1N1CCOCC1	i	i	i
SMILES	PNC inhibitor	HPGD inh	ALDH1A1 block
Cc1cnn(C(=O)c2ccccc2Br)c1	i	i	?
COc1ccc(-c2nnc(SCC(=O)NCc3ccco3)n2C)cc1	i	i	?
COc1ccccc1NS(=O)(=O)c1cc(NC(=O)c2sc3cc(Cl)ccc3c2Cl)ccc1C	nt	nt	i
COc1ccc(CC2(CO)CCN(C(C)Cc3ccc(Cl)cc3)CC2)cc1 (stereo not drawn)	nt	nt	i
CC1CCCC(C)N1C(=O)Cn1cnc2cc([N+](=O)[O-])ccc2c1=O (stereo not drawn)	nt	nt	i
O=C(Nc1ccccc1)c1ccccc1OCc1cccc([N+](=O)[O-])c1	-99.3	i	?
CCOC(=O)C1(CC2CCCCO2)CCN(S(=O)(=O)c2cccc(F)c2)CC1 (stereo not drawn)	nt	nt	25µM
S=C1NC2=C(CCC/C2=C\c2ccc(Cl)cc2)C(c2ccc(Cl)cc2)N1 (stereo not drawn)	nt	nt	13µM
COc1ccc(NC(=O)CSc2nc3c(c(-c4cccs4)c2C#N)CN(C)CC3)cc1OC	i	i	14µM
